The values below come from PubChem BioAssay (NCATS).

Each structure is given as a SMILES string. Several values for one entry are separate records, joined by “and”; a condition that tells them apart may be missing. Equal entries are not always repeated. Inconclusive results are not listed. Activity calls are given as the source filed them. Unless noted, calls come from the whole dose curve; as a rule, active = well fitted cell-killing curve with a large enough effect; inconclusive = small, poorly fitted or top-dose-only effect; inactive = flat fitted curve, though single readings scatter.

A short description of assay [1]: Cell Viability - LYMP2-020 (AID 986).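 Note: series mostly up to about 92 µM; cells exposed to compound for 24 h at 37 °C; plate controls were DMSO only for no effect and tetraoctylammonium bromide at 92 µM for full effect; nearly all actives have a fitted effect of over 55% in size.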 An outline of the steps:
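Seed 2500 cells per well and incubate 5 hr at 37 C. Add compounds at a concentration series and incubate 24 hr at 37 C. Add CellTiter-Glo, wait 30 min at RT, read luminescence, and fit a Hill curve for AC50.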

Assay [2] in a line: Cell Viability - LYMP2-022 (AID 987).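 Note: 0% = DMSO alone and full effect = tetraoctylammonium bromide at 92 µM; nearly all actives have a fitted effect of over 55% in size.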 An outline of the steps: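 Cells were seeded at 2500 per well, rested 5 hr at 37 C, and treated with titrated compounds for 24 hr at 37 C. Cellular ATP was then quantified by luciferase luminescence, and AC50 values were derived from Hill-modelled concentration-response curves.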
A short description of assay [3]: Cell Viability - LYMP2-024 (AID 988).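 Note: plate controls were DMSO only for no effect and 92 µM tetraoctylammonium bromide for full effect; nearly all actives have a fitted effect of over 60% in size.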 Summed up:
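qHTS cytotoxicity, human lymphoblastoid line, complete medium; 24 h cpd treatment, 37 C; CellTiter-Glo ATP luminescence readout; tetraoctylammonium bromide positive control; AC50 via Hill fit.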

A short description of assay [4]: Cell Viability - LYMP2-026 (AID 989).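 Note: cells exposed to compound for 24 h at 37 °C; % is set by controls: 0 for no effect and ±100 for the full control effect; nearly all actives have a fitted effect of over 50% in size.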 Summed up:
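Cells are seeded at 2500 per well and held 5 hr at 37 C. Compounds are added in concentration series for 24 hr, then CellTiter-Glo reagent is applied and luminescence read.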

Assay [5] is described as follows: Cell Viability - LYMP1-002 - Assay at 24 hr (AID 993). Note: % is set by controls: 0 for no effect and ±100 for the full control effect. An outline of the steps: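 Acute toxicity is measured as concentration-dependent loss of cellular ATP in a human lymphoblastoid line (Coriell LYMP1-002) after 24 h treatment in complete medium. ATP is quantified by luciferase luminescence and AC50 derived by Hill modelling.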
Assay [6] in a line: Cell Viability - LYMP1-002 - Assay at 40 hr (AID 994).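 Note: 0% = DMSO only and full inhibition = 92 µM tetraoctylammonium bromide; nearly all actives have a fitted effect of over 60% in size.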 An outline of the steps: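 Cells are plated at 2500 per well and rested 5 hr at 37 C. Compounds are added and incubated 40 hr at 37 C. CellTiter-Glo reagent is added for 30 min at room temperature before luminescence is read.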
Assay [7] has as its target Bile acid receptor (Homo sapiens) (UniProt Q96RI1). Kind of assay: qHTS assay for small molecule antagonists of farnesoid X receptor signaling (AID 588526; calls by dose curve; note: % is set by controls: 0 for no effect and ±100 for the full control effect). Summed up: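 Concentration-response titrations were fitted to the Hill equation for half-maximal inhibition and maximal response, with data normalised to 50 uM chenodeoxycholic acid and DMSO control wells. Cells: FXR-UAS-bla HEK293T, dialyzed FBS.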
(Quantitative high-throughput screening tests each substance at several concentrations.)

The target in assay [8] is Peroxisome proliferator-activated receptor gamma (Homo sapiens) (UniProt P37231). As to the kind of experiment: qHTS assay for small molecule agonists of peroxisome proliferator-activated receptor gamma signaling (AID 588536; active = well fitted curve in the direction sought with a large enough effect in the signal ratio, with a control signal flat, not every such curve was filed as active; the % refers to the signal ratio;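 note: 0% = DMSO basal wells and 100% = rosiglitazone at 2 µM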). Summed up: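 This is an agonist-mode beta-lactamase reporter assay in HEK293 PPAR-gamma-UAS-bla cells with 1% charcoal/dextran FBS. Compound titrations ran 16 h at 37 C before CCF4 detection. EC50 and efficacy are Hill fits scaled to 2 uM rosiglitazone (100%) and DMSO basal.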
Chain of Peroxisome proliferator-activated receptor gamma (Homo sapiens) (P37231 whole entry, looked up): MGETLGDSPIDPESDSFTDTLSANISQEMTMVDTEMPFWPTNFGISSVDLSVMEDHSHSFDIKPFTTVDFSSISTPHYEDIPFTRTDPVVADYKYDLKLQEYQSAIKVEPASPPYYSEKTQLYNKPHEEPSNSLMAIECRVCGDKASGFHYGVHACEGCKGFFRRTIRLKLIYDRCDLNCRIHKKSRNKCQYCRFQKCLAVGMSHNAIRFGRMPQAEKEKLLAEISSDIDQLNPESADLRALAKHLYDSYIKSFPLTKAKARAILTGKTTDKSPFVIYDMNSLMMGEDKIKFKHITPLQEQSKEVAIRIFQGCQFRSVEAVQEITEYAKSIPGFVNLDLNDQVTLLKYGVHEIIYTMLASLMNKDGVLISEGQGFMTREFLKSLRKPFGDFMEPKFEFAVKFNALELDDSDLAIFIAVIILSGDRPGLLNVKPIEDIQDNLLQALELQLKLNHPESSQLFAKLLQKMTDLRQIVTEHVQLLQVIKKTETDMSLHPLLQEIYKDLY

Assay [9] shares this target. Kind of assay: qHTS assay for small molecule antagonists of peroxisome proliferator-activated receptor gamma signaling (AID 588537; active = well fitted inhibition curve with a large enough effect in the signal ratio, with a control signal flat, not every such curve was filed as active; the % refers to the signal ratio;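 note: reporter cells co-stimulated with 50 nM rosiglitazone agonist during compound treatment; % of control where 0% means no effect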). Summed up: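 Compounds are tested as concentration series for inhibition of rosiglitazone-driven (50 nM) reporter expression in GeneBLAzer PPAR-gamma-UAS-bla HEK293 cells. After 16 h at 37 C, CCF4 substrate is added for 2 h at room temperature and blue/green fluorescence is measured.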

The target in assay [10] is Vitamin D3 receptor (Homo sapiens) (UniProt P11473). Kind of assay: qHTS assay for small molecule antagonists of vitamin D receptor signaling (AID 588541; calls by dose curve;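 note: receptor activated by calcitriol during compound treatment; series mostly up to about 77 µM; % is set by controls: 0 for no effect and ±100 for the full control effect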). Summed up: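 VDR-UAS-bla HEK293T cells (2000/well, 2% charcoal-stripped FBS) were treated with titrated compounds plus 1-alpha,25-dihydroxyvitamin D3 (50 nM or 3 nM final) for 16 h at 37 C. CCF4 beta-lactamase fluorescence was read; Hill fits gave IC50.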
Chain of Vitamin D3 receptor (Homo sapiens) (P11473 whole entry, looked up): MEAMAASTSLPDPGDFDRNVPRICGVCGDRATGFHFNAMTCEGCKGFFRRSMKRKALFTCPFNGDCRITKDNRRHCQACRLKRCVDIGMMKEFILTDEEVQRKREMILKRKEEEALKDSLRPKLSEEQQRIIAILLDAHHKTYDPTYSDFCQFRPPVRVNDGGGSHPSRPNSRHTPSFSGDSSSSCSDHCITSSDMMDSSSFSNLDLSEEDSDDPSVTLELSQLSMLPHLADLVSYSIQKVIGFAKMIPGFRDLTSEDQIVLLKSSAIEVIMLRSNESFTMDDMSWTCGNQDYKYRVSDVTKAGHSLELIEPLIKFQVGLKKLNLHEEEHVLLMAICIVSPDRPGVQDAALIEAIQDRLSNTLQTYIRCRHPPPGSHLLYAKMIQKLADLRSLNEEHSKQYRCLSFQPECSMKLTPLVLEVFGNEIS

For assay [11] the target is unchanged. As to the kind of experiment: qHTS assay for small molecule agonists of vitamin D receptor signaling (AID 588543; calls by dose curve;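 note: 0% = DMSO basal and 100% = reference agonist control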). Summed up: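 β-lactamase reporter, VDR-UAS-bla HEK293T, agonist mode. Cells plated 5 h at 37 °C, compound titration 16 h at 37 °C, CCF4 dye 2 h RT, ratio 460/530 nm. Hill fit → EC50, efficacy vs 50 nM 1α,25-(OH)2D3.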
For assay [12], the target named is Estrogen receptor (Homo sapiens) (UniProt P03372). Kind of assay: qHTS assay for small molecule antagonists of estrogen receptor alpha signaling (AID 588513; active = well fitted curve in the direction sought with a large enough effect in the signal ratio, with a control signal flat, not every such curve was filed as active; the % refers to the signal ratio; note: % is set by controls: 0 for no effect and ±100 for the full control effect). Summed up:
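Beta-lactamase reporter, antagonist mode, HEK 293 GripTite cells; 0.5nM E2 stimulus, 18 h, 37 C; CCF4 dye 2 h RT; fluorescence. IC50 and efficacy from Hill fits, normalized to E2 and DMSO.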

Assay [13] has the same target. Kind of assay: qHTS assay for small molecule agonists of estrogen receptor alpha signaling (AID 588514; calls by dose curve;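 note: 0% = vehicle only and 100% = reference agonist; nearly all actives have a fitted effect of over 70% in size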). An outline of the steps: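 Efficacy is expressed against 20 nM 17-beta-estradiol (100%) and DMSO basal (0%); EC50 from Hill equation. Assay: beta-lactamase reporter in ER-alpha-UAS-bla HEK 293 cells, 18 h compound incubation, CCF4 detection.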
For assay [14], the target named is Glucocorticoid receptor (Homo sapiens) (UniProt P04150). As to the kind of experiment: qHTS assay for small molecule agonists of glucocorticoid receptor signaling (AID 588532; active = well fitted curve in the direction sought with a large enough effect in the signal ratio, with a control signal flat; the % refers to the signal ratio;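 note: 100% = dexamethasone at 0.1 µM and 0% = DMSO only wells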). As to conditions: HeLa MMTV-bla, beta-lactamase ratio, agonist, 18 h; stronger effect = higher value; percent of dexamethasone control, DMSO zero. Summed up:
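MMTV-bla HeLa, beta-lactamase reporter; medium with 1% charcoal/dextran-stripped FBS; cpds up to 92 uM, 18 h, 37 C; CCF4 readout 460/530 nm; Hill fit → EC50, efficacy vs 0.1 uM dexamethasone = 100%.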

Assay [15] has the same target. Kind of assay: qHTS assay for small molecule antagonists of glucocorticoid receptor signaling (AID 588533; active = well fitted inhibition curve with a large enough effect in the signal ratio, with a control signal flat, not every such curve was filed as active; the % refers to the signal ratio). Summed up: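 Antagonist-mode qHTS: compound titrations added to GRE-bla HeLa cells, then dexamethasone 2 nM final; 18 h, 37 C. CCF4 FRET fluorescence normalized to dexamethasone and DMSO; IC50 from Hill fit.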
Assay [16] is described as follows: qHTS assay for small molecule antagonists of peroxisome proliferator-activated receptor delta signaling (AID 588535; active = well fitted inhibition curve with a large enough effect in the signal ratio, with a control signal flat, not every such curve was filed as active; the % refers to the signal ratio;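 for max response: cells co-treated with a PPAR-delta agonist as stimulator during compound exposure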). To be noted: HEK293T PPARd-UAS-bla, beta-lactamase FRET ratio, 18 h; 460 nm channel. Summed up:
(§1)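 Inhibition of PPAR-delta response element-driven beta-lactamase expression is measured in HEK293T cells exposed to a compound titration series for 18 hrs at 37 C. Half-maximal inhibition comes from Hill equation fitting.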

Assay [17] addresses Peroxisome proliferator-activated receptor delta (Homo sapiens) (UniProt Q03181). The assay is described as above. An outline of the steps: as §1
The target in assay [18] is Androgen receptor (Homo sapiens) (UniProt P10275). Kind of assay: qHTS assay for small molecule agonists of androgen receptor signaling (AID 588515; active = well fitted curve in the direction sought with a large enough effect in the signal ratio, with a control signal flat; the % refers to the signal ratio; note: % is set by controls: 0 for no effect and ±100 for the full control effect). To be noted: AR-UAS-bla HEK293, beta-lactamase ratio, agonist 16 h; stronger effect = higher value. Summed up: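 Stimulation of an AR-responsive β-lactamase reporter in GripTite HEK293 cells was measured after 16 h compound exposure at 37 °C, via CCF4 fluorescence after 2 h RT. EC50 from Hill fits, normalized to R1881 at 30 nM.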
Chain of Androgen receptor (Homo sapiens) (P10275 whole entry, looked up): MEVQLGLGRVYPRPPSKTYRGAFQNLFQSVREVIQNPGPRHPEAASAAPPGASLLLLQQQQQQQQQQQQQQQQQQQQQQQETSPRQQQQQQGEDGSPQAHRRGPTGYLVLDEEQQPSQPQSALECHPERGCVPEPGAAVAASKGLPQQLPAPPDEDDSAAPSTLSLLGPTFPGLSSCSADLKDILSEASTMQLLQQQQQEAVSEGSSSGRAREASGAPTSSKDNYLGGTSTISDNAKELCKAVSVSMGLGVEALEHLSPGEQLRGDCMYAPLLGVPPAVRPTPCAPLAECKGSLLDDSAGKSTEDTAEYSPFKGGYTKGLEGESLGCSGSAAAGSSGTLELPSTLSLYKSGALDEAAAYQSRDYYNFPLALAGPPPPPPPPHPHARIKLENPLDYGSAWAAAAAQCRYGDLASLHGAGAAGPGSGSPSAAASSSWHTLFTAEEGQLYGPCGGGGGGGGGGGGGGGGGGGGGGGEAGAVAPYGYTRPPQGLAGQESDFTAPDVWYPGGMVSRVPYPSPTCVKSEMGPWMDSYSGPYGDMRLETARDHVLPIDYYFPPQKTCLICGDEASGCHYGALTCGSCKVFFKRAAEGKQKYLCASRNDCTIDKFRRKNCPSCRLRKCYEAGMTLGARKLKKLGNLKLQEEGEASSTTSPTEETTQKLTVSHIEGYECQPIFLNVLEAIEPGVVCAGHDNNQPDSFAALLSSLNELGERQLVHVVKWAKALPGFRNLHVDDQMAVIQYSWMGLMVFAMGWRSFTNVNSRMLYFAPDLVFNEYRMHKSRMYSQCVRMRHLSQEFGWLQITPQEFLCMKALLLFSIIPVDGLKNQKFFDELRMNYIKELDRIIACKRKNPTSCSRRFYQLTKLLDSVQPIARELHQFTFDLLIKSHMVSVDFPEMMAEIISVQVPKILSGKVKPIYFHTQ

Assay [19] shares this target. As to the kind of experiment: qHTS assay for small molecule antagonists of androgen receptor signaling (AID 588516; active = well fitted curve in the direction sought with a large enough effect in the signal ratio, with a control signal flat, not every such curve was filed as active; the % refers to the signal ratio; note: % is set by controls: 0 for no effect and ±100 for the full control effect). An outline of the steps:
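HEK293 AR-UAS-bla cells, 10% dialyzed FBS medium; cpd titration + R1881 10 nM final, 16 h 37 C; CCF4 2 h RT; FRET ratio; IC50/efficacy via Hill fit.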

Chain of Peroxisome proliferator-activated receptor delta (Homo sapiens) (Q03181 whole entry, looked up): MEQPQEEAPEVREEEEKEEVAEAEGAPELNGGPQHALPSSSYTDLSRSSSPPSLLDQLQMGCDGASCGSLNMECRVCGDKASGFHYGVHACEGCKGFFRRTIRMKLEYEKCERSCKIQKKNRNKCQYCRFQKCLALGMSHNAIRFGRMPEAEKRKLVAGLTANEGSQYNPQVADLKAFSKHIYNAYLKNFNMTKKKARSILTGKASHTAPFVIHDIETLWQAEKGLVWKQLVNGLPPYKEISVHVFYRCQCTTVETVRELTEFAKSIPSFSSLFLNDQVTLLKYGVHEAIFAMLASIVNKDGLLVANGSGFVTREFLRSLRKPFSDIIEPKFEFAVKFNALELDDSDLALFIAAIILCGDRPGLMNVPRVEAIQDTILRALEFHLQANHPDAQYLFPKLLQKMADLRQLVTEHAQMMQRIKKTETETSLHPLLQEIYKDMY
Chain of Bile acid receptor (Homo sapiens) (Q96RI1 whole entry, looked up): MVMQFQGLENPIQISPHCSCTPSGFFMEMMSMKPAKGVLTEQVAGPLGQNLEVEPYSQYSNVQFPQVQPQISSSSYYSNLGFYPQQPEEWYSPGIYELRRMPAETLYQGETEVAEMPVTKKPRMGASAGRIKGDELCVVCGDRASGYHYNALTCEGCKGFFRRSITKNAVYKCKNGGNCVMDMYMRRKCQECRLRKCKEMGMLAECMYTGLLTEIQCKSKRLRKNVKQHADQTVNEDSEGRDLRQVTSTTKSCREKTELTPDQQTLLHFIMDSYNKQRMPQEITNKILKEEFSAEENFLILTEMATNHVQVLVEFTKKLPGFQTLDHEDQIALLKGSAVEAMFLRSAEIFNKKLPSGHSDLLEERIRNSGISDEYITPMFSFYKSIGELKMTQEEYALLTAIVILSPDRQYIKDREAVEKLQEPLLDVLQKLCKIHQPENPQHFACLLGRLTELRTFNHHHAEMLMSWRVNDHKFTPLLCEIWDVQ
Chain of Glucocorticoid receptor (Homo sapiens) (P04150 whole entry, looked up): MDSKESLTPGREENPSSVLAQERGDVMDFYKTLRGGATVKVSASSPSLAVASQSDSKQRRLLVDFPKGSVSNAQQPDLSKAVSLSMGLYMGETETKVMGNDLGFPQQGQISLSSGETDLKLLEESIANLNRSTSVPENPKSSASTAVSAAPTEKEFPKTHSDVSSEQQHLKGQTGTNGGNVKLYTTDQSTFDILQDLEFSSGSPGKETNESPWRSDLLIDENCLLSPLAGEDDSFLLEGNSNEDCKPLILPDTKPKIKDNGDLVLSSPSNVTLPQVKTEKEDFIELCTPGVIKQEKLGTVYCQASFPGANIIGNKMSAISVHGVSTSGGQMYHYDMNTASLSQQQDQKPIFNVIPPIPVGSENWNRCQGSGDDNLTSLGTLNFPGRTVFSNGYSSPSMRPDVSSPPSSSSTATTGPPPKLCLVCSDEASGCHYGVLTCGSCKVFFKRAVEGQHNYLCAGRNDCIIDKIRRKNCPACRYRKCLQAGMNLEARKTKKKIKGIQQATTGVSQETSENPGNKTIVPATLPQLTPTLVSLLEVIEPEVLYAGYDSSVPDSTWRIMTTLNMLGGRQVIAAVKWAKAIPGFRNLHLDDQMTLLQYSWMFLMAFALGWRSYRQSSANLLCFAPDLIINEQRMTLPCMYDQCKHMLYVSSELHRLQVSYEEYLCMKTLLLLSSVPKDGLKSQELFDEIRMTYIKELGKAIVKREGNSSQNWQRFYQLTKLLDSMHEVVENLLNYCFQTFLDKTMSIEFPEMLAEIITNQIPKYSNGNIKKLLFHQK
Chain of Estrogen receptor (Homo sapiens) (P03372 whole entry, looked up): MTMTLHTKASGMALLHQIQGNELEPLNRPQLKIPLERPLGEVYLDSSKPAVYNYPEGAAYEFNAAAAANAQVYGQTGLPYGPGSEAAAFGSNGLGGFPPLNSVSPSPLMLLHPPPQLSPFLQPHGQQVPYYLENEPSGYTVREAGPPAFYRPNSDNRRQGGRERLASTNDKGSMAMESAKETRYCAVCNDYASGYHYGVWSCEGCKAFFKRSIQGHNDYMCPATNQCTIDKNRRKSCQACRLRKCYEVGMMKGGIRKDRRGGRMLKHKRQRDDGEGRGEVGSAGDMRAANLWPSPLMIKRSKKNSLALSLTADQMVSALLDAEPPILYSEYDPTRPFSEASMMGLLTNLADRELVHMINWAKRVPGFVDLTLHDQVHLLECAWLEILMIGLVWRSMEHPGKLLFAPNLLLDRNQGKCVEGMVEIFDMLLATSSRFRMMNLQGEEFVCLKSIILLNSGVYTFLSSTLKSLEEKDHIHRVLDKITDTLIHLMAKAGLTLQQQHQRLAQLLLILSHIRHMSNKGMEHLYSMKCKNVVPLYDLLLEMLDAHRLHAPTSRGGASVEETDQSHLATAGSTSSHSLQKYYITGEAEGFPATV

For the compound `Nc1cccc(N)c1`, the Potency result in assay [1], in [2], in assay [3], in assay [5] and in assay [6] was “inactive” each time. Besides, the compound was classed as inactive in [4], in assay [7], in [8], in assay [9], in assay [10] and in [11].
`CCCCCCC=O`: the Potency result in [1], in [2], in assay [3], in assay [6], in assay [13] and in assay [17] was “inactive” each time. Moreover, the result in assay [4], in assay [12], in assay [15], in [8], in assay [9] and in assay [10] was inactive. The result in [11] was inactive. Further, in [14], the activation is -0.214% (inactive). Further, the max response in assay [16] was -42.7%.
In the case of `CNc1ccccc1`, the Potency entry in assay [1], in assay [2], in assay [3], in assay [5], in assay [6] and in assay [13] was “inactive” in each case. The outcome in assay [4], in assay [12], in assay [15], in assay [8], in assay [10] and in [11] was inactive. Also, the activation in assay [14] is 19.8% (inactive). For the same compound, the max response in assay [16] was -16.9%.
For `NC(=S)NNC(N)=S`, the Potency result in [1], in assay [2], in [3], in [6] and in assay [17] was “inactive” in each case. Besides, the compound was classed as inactive in assay [4], in assay [7], in assay [15], in assay [8] and in assay [9]. Further, the activation in assay [14] was -4.1% (inactive) and -4.08% (inactive). In addition, the max response in [16] was -7.61% and 32%.
Take `CN(C)CCCNCCCN`: the Potency entry in [1], in [2], in assay [3], in [5], in [6] and in [17] was “inactive” in each case. Also, the outcome in [4], in assay [12], in assay [7], in assay [15], in assay [8] and in assay [9] was inactive. In addition, the call in [10] and in assay [11] was inactive. In addition, the activation in [14] was -1.86% (inactive). For the same compound, the max response in [16] was -8.47%.
With `C=CCCCCCCC=C`, the Potency entry in [1], in [2], in assay [3], in assay [5], in [6] and in assay [17] was “inactive” in each case. Besides, the outcome in assay [7], in [8], in [9], in [10] and in assay [11] was inactive. Moreover, the max response in assay [16] is -11.7%.
`O=C(O)c1cccc([N+](=O)[O-])c1`: the Potency entry in assay [1], in assay [3], in assay [5], in [6] and in assay [17] was “inactive” throughout. Also, the compound was classed as inactive in [4], in assay [15], in assay [8] and in [9]. For the same compound, the activation in assay [14] is 3.85% (inactive). In assay [16], the max response is 27.4% and 43.1%.
For the compound `CC(=C/C=C/C(C)=C/C=C/C=C(C)/C=C/C=C(C)/C=C/C(=O)O)/C=C/C(=O)O`, the Potency result in assay [1], in [2], in assay [3], in assay [5], in assay [6] and in [17] was “inactive” throughout. Also, the call in assay [4], in assay [12], in assay [19], in assay [7], in [8] and in assay [9] was inactive. Also, the compound was called inactive in assay [10] and in [11]. Further, the activation in assay [18] was 17% (inactive); in [14] it was -6.11% (inactive). In addition, the max response in assay [16] worked out at 11.7%.
